FBW7 activator: FBW7 E3 ligase activators, primary screen, biochemical, AlphaScreen, human | 650,000 tested, 0.13% active | normalized activity (activation), % at 26.1 µM | F-box/WD repeat-containing protein 7 (Homo sapiens), Q969H0 | AlphaScreen FBW7–phospho-cyclin E peptide binding, activator screen; in the data active = normalized activity above about 1.9%;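 also: purified mutant Fbw7 with reduced substrate affinity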
MITF inh: MITF inhibitors, primary screen, biochemical, AlphaScreen, human; Microphthalmia-associated transcription factor (Homo sapiens), O75030; AlphaScreen MITF homodimerization, bead proximity signal; inhibition, % at 2.6 µM; 650,000 tested, 0.91% active; AID 1259374, 2018; in the data active = inhibition above about 50%
Target sequence (O75030 whole entry, looked up): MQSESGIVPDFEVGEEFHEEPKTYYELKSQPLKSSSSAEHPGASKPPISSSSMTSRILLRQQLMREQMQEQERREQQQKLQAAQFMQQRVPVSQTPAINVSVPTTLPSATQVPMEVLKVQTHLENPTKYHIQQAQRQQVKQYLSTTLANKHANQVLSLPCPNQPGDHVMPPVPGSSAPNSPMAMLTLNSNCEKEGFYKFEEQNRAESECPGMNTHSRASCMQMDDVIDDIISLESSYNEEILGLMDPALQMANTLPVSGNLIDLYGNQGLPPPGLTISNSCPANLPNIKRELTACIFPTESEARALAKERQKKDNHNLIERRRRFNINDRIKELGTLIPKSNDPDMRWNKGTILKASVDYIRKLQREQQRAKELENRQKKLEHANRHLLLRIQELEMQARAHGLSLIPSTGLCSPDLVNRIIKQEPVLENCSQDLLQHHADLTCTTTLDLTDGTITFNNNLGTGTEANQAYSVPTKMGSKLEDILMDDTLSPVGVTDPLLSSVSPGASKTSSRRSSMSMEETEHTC
GPR151 ag: activators of human GPR151, primary screen, cell-based, PathHunter beta-arrestin, luminescence. G-protein coupled receptor 151 (Homo sapiens), Q8TDV0. PathHunter beta-arrestin GPR151 cells. activation, % at 11.2 µM. 650,000 tested, 1% active; in the data active = activation above about 4.9%
TEAD-YAP block: TEAD-YAP interaction inhibition, primary screen, TEAD-YAP interaction inhibitor project, luminescence, HEK-TIYL cells | 640,000 tested, 1.4% active | inhibition, % at 9.12 µM | TEAD-Gal4/YAP UAS-luciferase luminescence | AID 1259422, 2018; in the data active = inhibition above about 32%
MITF inh conf: MITF inhibitors, retest of hits, confirmation, biochemical, AlphaScreen, triplicate; shares compounds with MITF inh; inhibition, % at 2.6 µM; AlphaScreen MITF homodimerization, biotin/His-MITF beads; AID 1259372, 2018; 4,700 tested, 16% active;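 active = inhibition above a cutoff derived from the DMSO control wells, cut at about 28% in these data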;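 also: inhibitors lower the bead chemiluminescence by keeping MITF from dimerizing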
AlphaScreen DR: AlphaScreen optical interference compounds, dose response, counter-screen, biochemical, HTS; shares compounds with MITF inh; AlphaScreen optical interference counterscreen, cell-free; IC50, µM; 480 tested, 6% active; AID 1259373, 2018; call rule not given here
AlphaScreen intf2: AlphaScreen optical interference compounds, counter-screen for MITF inhibitor project, biochemical, triplicate | inhibition, % at 2.6 µM | shares compounds with MITF inh | AID 1259376, 2018 | LysRS AlphaScreen counterscreen, signal interference | 4,700 tested, 7.6% active;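 active = inhibition above a cutoff derived from the DMSO control wells, cut at about 30% in these data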
A number is an active result; . = inactive; / = not tested or not shown; ! = not confirmed by another sample. In the library only some 3.5% were active in any assay of this set; here they are far more common.

SMILES	FBW7 activator	MITF inh	GPR151 ag	TEAD-YAP block	MITF inh conf	AlphaScreen intf2	others
Cc1ccc(OCC(=O)NNC(=O)COc2ccc(Br)cc2C)c(C)c1	.	.	.	.	/	/
O=C(CN1CCCC1)Nc1ccccc1N1CCCCC1	.	62	.	.	.	.
O=C(NC1CCN(S(=O)(=O)c2ccccc2C(F)(F)F)CC1)c1ccco1	.	77	.	.	.	.
CCN(C(=O)c1cc2c(=O)n3cccc(C)c3nc2n1C)c1ccccc1	.	53	.	.	.	.
Cc1cc(C)n2nc(N)nc2n1	.	.	.	.	/	/
O=C(CSCc1ccccc1)N1CCC(Cn2cnc3ccccc32)CC1	.	67.0	.	.	.	.
COC(=O)c1ccc(NC(=O)/C=C\C(=O)O)cc1	.	.	.	.	/	/
CN1CCN(Cc2cc(=O)oc3ccc4ccccc4c23)CC1	.	.	.	.	/	/
COCc1c(C(=O)N/N=C\c2ccc(O)cc2O)nnn1-c1nonc1N	.	.	.	.	/	/
CC1(C)Cc2c(sc3nc(NNC(=O)c4ccccc4)[nH]c(=O)c23)CO1	.	73.3	.	.	.	.
Cc1ccc(C(C)C)cc1OCCn1cncn1	.	66	.	.	.	.
CC(=O)N1N=C(c2ccc(C(C)(C)C)cc2)OC12CCCC2	.	.	.	.	/	/
FC(F)Oc1ccc(-c2cn3c(n2)-c2ccccc2C3)c(OC(F)F)c1	.	.	.	.	/	/
COc1cc(OC)c(CN2CCC(N3CCCCC3)CC2)cc1Br	.	.	.	.	/	/
Cc1cc(C)cc(Oc2coc3c(CN(CC(C)C)CC(C)C)c(O)ccc3c2=O)c1	.	.	.	.	/	/
COc1cccc(CN2CCN(C(=O)c3cccc(F)c3)CC2)c1	.	.	.	.	/	/
Cc1ccc(CN2CCC(C(=O)N3CCc4ccccc4C3)CC2)o1	.	54	.	.	.	.
CC(NC(=O)c1ccccc1Br)c1ccc(F)cc1 (stereo not given)	.	.	.	.	/	/
COc1cc(/C=C2\C(C)=C([N+](=O)[O-])CS2(=O)=O)ccc1O	.	87.3	.	.	75.7	.	AlphaScreen DR=.
O=C(NCc1ccco1)C1(c2cccs2)CCOCC1	.	.	.	.	/	/
COc1ccc(OC)c(CN2CCN(Cc3cc(OC)ccc3OC)CC2)c1	.	57.1	.	.	.	.
COc1ccc(C2C(C(=O)OC(C)C)=C(C)N=c3s/c(=C\c4ccc(C)o4)c(=O)n32)cc1 (stereo not given)	.	.	.	.	/	/
O=C(c1ccccc1F)N(Cc1ccccc1)c1ccccn1	.	71.2	.	.	.	.
CCOc1ccc(C2C(C(=O)OCCSCC)=C(C)NC3=C2C(=O)C(C(=O)OC)C(C)C3)cc1 (stereo not given)	.	.	.	.	/	/
O=C1OC(c2ccc(Cl)cc2Cl)=N/C1=C\c1ccc([N+](=O)[O-])o1	.	55.6	.	.	50.7	.	AlphaScreen DR=.
SMILES	FBW7 activator	MITF inh	GPR151 ag	TEAD-YAP block	MITF inh conf	AlphaScreen intf2	others
Cc1ccc(-n2nc3c(c2NC(=O)Cc2ccccc2)CSC3)cc1	.	.	.	.	/	/
COc1ccc(-c2cc(C(=O)N3C(C)CCCC3C)[nH]n2)cc1 (stereo not given)	.	.	.	.	/	/
COCCNCC(=O)N1c2ccccc2Sc2ccccc21	.	.	.	.	/	/
CCc1nc2cc(Br)c(C)c(C)c2nc1CC	.	.	.	.	/	/
CC1CN(Cc2ccccc2Cl)CC(C)O1 (stereo not given)	.	80	.	.	.	.
CCN1C(C(=O)c2ccccc2)=C(NC(=O)c2ccc(C)cc2)c2ccccc2S1(=O)=O	.	53.6	.	.	.	.
O=C(Nc1ccc(Oc2ccccc2)cc1)C(=O)Nc1ccc2c(c1)OCCO2	.	.	.	.	/	/
CC(C)OCCCNC(=O)c1cc2c(Cl)nc3ccccc3c2s1	.	.	.	.	/	/
CCCCC[C@H](O)/C=C/[C@@H]1[C@@H](C/C=C\CCCC(=O)NCCCCCNC(=O)CCCCC2SC[C@@H]3NC(=O)N[C@H]23)[C@@H](O)C[C@H]1O (stereo not given in full)	/	124	.	/	123	101
COc1ccc2c(c1)CC(C(=O)Nc1ccc(-c3cn[nH]c3)cc1C(=O)N(C)OC)CO2 (stereo not given)	.	51.2	.	.	51.2	.	AlphaScreen DR=.
CCN1CCN(C(c2ccc(C)cc2)c2nnnn2C(C)(C)CC)CC1 (stereo not given)	.	52	.	.	.	.
CCc1ccc(CN2CCN(Cc3cccnc3)CC2)cc1	.	77	.	.	.	.
CCN1CCN(CCOc2ccc(F)cc2)CC1	.	80.7	.	.	.	.
CSc1ccc(CC(=O)NCC2CCC3(CCN(Cc4ccccn4)CC3)O2)cc1 (stereo not given)	.	69.4	.	.	.	.
O=P(O)(O)O[C@@H]1[C@H](O)[C@H](O)[C@@H](OP(=O)(O)O)[C@H](OP(=O)(O)O)[C@H]1O	/	54.2!	.	/	.	.
COc1cccc(N2CC(NC(=O)N3CCN(c4ccc(C(C)=O)cc4)CC3)CC2=O)c1 (stereo not given)	.	.	.	.	/	/
Cc1cccc(C)c1OCCOCCN1CCN(C)CC1	.	64	.	.	.	.
CC(=O)NNC(=O)CSc1nnnn1-c1cccc(C(C)=O)c1	.	73	.	.	.	.
Cc1csc(NC(=O)C2c3ccccc3Oc3ccccc32)n1	.	.	.	.	/	/
O=C(NCc1ccccc1)C1CC12CCN(C(=O)CCCc1cccs1)CC2 (stereo not given)	.	62	.	.	.	.
FC(F)(F)c1cccc(CNc2ncnc3nc(Nc4ccccc4)[nH]c23)c1	.	.	.	.	/	/
COc1ccc(C)cc1NC(=O)C(C(C)C)N1C(=O)c2ccccc2C1=O (stereo not given)	.	71	.	.	.	.
c1ccc(CN2CCC(N3CCN(Cc4ccccc4)CC3)CC2)cc1	.	.	.	.	/	/
O=c1c2ccccc2nc(SCc2cc(F)cc3c2OCOC3)n1C1CCCCC1	.	69	.	.	.	.
Cc1ccc(Nc2nc(C)cc(N3CCN(C(=O)c4cccs4)CC3)n2)cc1	.	.	.	.	/	/
SMILES	FBW7 activator	MITF inh	GPR151 ag	TEAD-YAP block	MITF inh conf	AlphaScreen intf2	others
CCCC(C)NC(=O)Cc1ccc(Br)cc1 (stereo not given)	.	51	.	.	.	.
CC(O)CNCCOc1ccc2c(c1)CCC2 (stereo not given)	.	.	.	.	/	/
CCCCNCCOCCOc1cccc(Cl)c1	.	79.6	.	.	.	.
O=C(CN1CCCC1)NC(c1ccccc1)c1ccccc1	.	59	.	.	.	.
CCOC(=O)CSc1nnc(NC(=O)NC2CCCCC2)s1	.	.	.	.	/	/
Nc1cc(N2CCCC2CO)nc(N)n1 (stereo not given)	.	.	.	.	/	/
CCCn1c[n+](CC(=O)OCC)c2ccccc21	.	.	.	.	/	/
OCCC1CN(Cc2ccc(F)c(F)c2)CCN1Cc1ccccc1 (stereo not given)	.	.	.	.	/	/

Assay outcomes from PubChem.
